Each structure is given as a SMILES string. In all, about 350,000 compounds went through this assay and about 5,500 (1.6%) were called active.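 Rule for the calls: active = significant combined selectivity score with lowered wild-type GFP, culture density cut under 30%, mutant RFP and density less affected; inactive = any of these conditions unmet.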 The full list was thinned out, with actives kept by preference.

The assay is described as follows: GFP drop in mixed WT/humanized-ribosome E. coli culture – GFP/RFP fluorescence, OD600, single point, bacterial rRNA inhibitor project, primary screen (AID 720706). Particulars: E. coli WT GFP vs humanized-ribosome RFP mutants, 24 h; GFP signal change (wild-type ribosome): stronger effect = lower value, DMSO median 0, no signal -100; OD600 change: measured here: OD600 growth, DMSO median 0, no signal -100; RFP signal change: measured here: RFP humanized mutant strains, DMSO median 0, no signal -100, concentration not given here.
On to `O=C(Cc1ccc(Cl)cc1)NC1CCS(=O)(=O)C1` (stereo not drawn), for which the GFP signal change (wild-type ribosome) was -9.2% (inactive), the OD600 change is 1.76% and the RFP signal change is 1.96%.

`Cc1cc(-c2ccc(C)c(S(=O)(=O)NC(C)Cc3ccco3)c2)on1` (stereo not drawn): the GFP signal change (wild-type ribosome) was -34.9% (active), the OD600 change is -21.1% and the RFP signal change is 0.997%.

For `Cc1cc(C(=O)COc2ccccc2Cl)c(C)n1C1CC1`, the GFP signal change (wild-type ribosome) was -19.2% (inactive), the OD600 change is -34.3% and the RFP signal change is 0.284%.

In the case of `C[C@@H]1CCCCO[C@@H](CN(C)C(=O)Nc2cccc3ccccc23)[C@H](C)CN([C@H](C)CO)C(=O)c2cc(NS(C)(=O)=O)ccc2O1`, the GFP signal change (wild-type ribosome) was 2.97% (inactive), the OD600 change amounted to -14.8% and the RFP signal change came to -1.87%.

With `COc1ccc(C#Cc2ccc([C@H]3[C@H]4CN(C(=O)c5cccnc5)CC(=O)N4[C@H]3CO)cc2)cc1`, the GFP signal change (wild-type ribosome) was 0.302% (inactive), the OD600 change was found to be -5.28% and the RFP signal change stood at 2.11%.

As to `COc1ccc(-c2cn(CC[C@@H]3CC[C@@H](NS(=O)(=O)c4ccccc4C)[C@H](CO)O3)nn2)cc1`, the GFP signal change (wild-type ribosome) was -0.161% (inactive), the OD600 change is 0.015% and the RFP signal change was 1.23%.

Take `c1ccc(C(=NNc2nc3ccccc3s2)c2ccccn2)cc1`: the GFP signal change (wild-type ribosome) is -3.87% (inactive), the OD600 change came to -7.96% and the RFP signal change came out at 1.5%.

In the case of `COC(=O)C[C@@H]1CC[C@@H]2[C@H](COc3ccc(NS(=O)(=O)c4ccccc4F)cc3C(=O)N2C)O1`, the GFP signal change (wild-type ribosome) is -1.08% (inactive), the OD600 change was 1.69% and the RFP signal change is 1.71%.

On to `COC(=O)c1ccc(/C=C2/C(=O)Oc3ccccc32)cc1`, for which the GFP signal change (wild-type ribosome) was 5.01% (inactive), the OD600 change is 8.63% and the RFP signal change was found to be -1.53%.

With `C[C@@H]1CN([C@H](C)CO)C(=O)c2cccc(NC(=O)Nc3ccc4c(c3)OCO4)c2O[C@H]1CN(C)S(=O)(=O)c1ccccc1`, the GFP signal change (wild-type ribosome) is -2.91% (inactive), the OD600 change is -5.67% and the RFP signal change is -1.37%.

For `Cc1ccc(O)c(NC(=S)NC(=O)COc2ccc(Br)cc2)c1`, the GFP signal change (wild-type ribosome) was -23.6% (active), the OD600 change was -13.5% and the RFP signal change stood at 6.14%.

On to `COc1ccc(CNC(=O)C[C@@H]2CC[C@H](NC(=O)c3cccc(F)c3)[C@H](CO)O2)cc1`, for which the GFP signal change (wild-type ribosome) was -0.639% (inactive), the OD600 change is 4.63% and the RFP signal change is 0.956%.

Consider `COc1cccc(C(=O)NCCSc2ccc(Br)cc2)c1`, for which the GFP signal change (wild-type ribosome) was -49.8% (inactive), the OD600 change is -75.8% and the RFP signal change was -16.7%.

On to `CSc1nc(-c2ccco2)nn1C(=O)c1ccccc1Cl`, for which the GFP signal change (wild-type ribosome) was -25.9% (active), the OD600 change is -15.3% and the RFP signal change is 0.841%.

Take `COc1ccc2c3c([nH]c2c1)[C@H](CO)N(C(=O)CN1CCOCC1)CC31CN(C(C)=O)C1`: the GFP signal change (wild-type ribosome) was 3.07% (inactive), the OD600 change was 2.55% and the RFP signal change was 0.589%.

`Cc1ccc(NC(=S)NC(NC(=O)Cc2cccc3ccccc23)C(Cl)(Cl)Cl)cc1` (stereo not drawn): the GFP signal change (wild-type ribosome) was 2.41% (inactive), the OD600 change is 7.34% and the RFP signal change was 6.73%.

As for `CC1CCCC(NC(=O)COC(=O)[C@@H]2CC(O)CN2S(=O)(=O)c2ccc3c(c2)OCCO3)C1C` (stereo partly drawn), the GFP signal change (wild-type ribosome) is -31.5% (active), the OD600 change was -14.6% and the RFP signal change is -2.13%.

Consider `CC(=O)C12CC(C)=C(C)CC1CC1C3CCC4=CC(=O)CCC4(C)C3CCC12C` (stereo not drawn), for which the GFP signal change (wild-type ribosome) is -17.6% (active), the OD600 change was 7.85% and the RFP signal change amounted to 5.44%.

For `Brc1ccc2c(c1)[C@H]1OCC[C@H]1[C@@H](c1cccs1)N2`, the GFP signal change (wild-type ribosome) was -43.8% (active), the OD600 change is -30.6% and the RFP signal change is -11.9%.

Regarding `COCC(=O)N1CC2(C1)CN(C(=O)COC)[C@@H](CO)c1c2c2ccc(OC)cc2n1C`, the GFP signal change (wild-type ribosome) is 4.63% (inactive), the OD600 change is 7.89% and the RFP signal change is 0.659%.

Turning to `CCOC(=O)c1c(N)sc2c1CCCC2=O`, the GFP signal change (wild-type ribosome) was 1.16% (inactive), the OD600 change came out at -0.897% and the RFP signal change was -0.662%.

On to `Cc1cccc(NC(=O)CCn2c(=O)oc3ccccc32)c1`, for which the GFP signal change (wild-type ribosome) is 3.5% (inactive), the OD600 change was found to be 2.74% and the RFP signal change is -1.45%.

`Cc1noc(C)c1S(=O)(=O)Nc1ccc2c(c1)C(=O)N([C@H](C)CO)C[C@H](C)[C@H](CN(C)C(=O)CCC(F)(F)F)OCCCC[C@H](C)O2`: the GFP signal change (wild-type ribosome) is -2.98% (inactive), the OD600 change was determined as -4.46% and the RFP signal change was 0.03%.

In the case of `CCN1CCN(c2nc(Nc3cccc(F)c3)nc(N)c2[N+](=O)[O-])CC1`, the GFP signal change (wild-type ribosome) is 1.28% (inactive), the OD600 change was -14.8% and the RFP signal change is -3.28%.

For `OC[C@@H]1CN(Cc2ccc(F)cc2)C[C@H](n2cnc3c(NC4CCCC4)ncnc32)O1`, the GFP signal change (wild-type ribosome) is -15.1% (inactive), the OD600 change was -8.49% and the RFP signal change amounted to 0.518%.

Take `Cc1noc(C)c1S(=O)(=O)Nc1ccc2c(c1)C(=O)N([C@@H](C)CO)C[C@@H](C)[C@H](CN(C)C(=O)NC(C)C)OCCCC[C@@H](C)O2`: the GFP signal change (wild-type ribosome) was 4.36% (inactive), the OD600 change was 7.55% and the RFP signal change came out at -2.26%.

Regarding `Cc1nnc(SCc2ccc(C(=O)c3ccc(Cl)cc3)o2)n1-c1ccccc1`, the GFP signal change (wild-type ribosome) is -32.1% (active), the OD600 change is -22.7% and the RFP signal change was 3.57%.

Regarding `C=CCC1(C#N)C(=S)NC(C)=C(C(=O)OCC)C1c1ccccc1` (stereo not drawn), the GFP signal change (wild-type ribosome) was -26.3% (active), the OD600 change is -19.2% and the RFP signal change worked out at -3.7%.

In the case of `O=C(NCc1ccc2c(c1)OCO2)c1c(-c2ccsc2)sc2ccccc12`, the GFP signal change (wild-type ribosome) was -2.63% (inactive), the OD600 change is 5.46% and the RFP signal change was -0.565%.

On to `COC(=O)C1=C(C)N(Cc2ccc(C(F)(F)F)cc2)C(=NCc2ccccc2)NC1c1ccccc1C(F)(F)F` (stereo not drawn), for which the GFP signal change (wild-type ribosome) is -44.7% (inactive), the OD600 change was -75.3% and the RFP signal change amounted to -10.2%.

Take `C[C@H](CO)N1C[C@H](C)[C@H](CN(C)C(=O)C2CCOCC2)Oc2ncc(C#Cc3ccccc3F)cc2C1=O`: the GFP signal change (wild-type ribosome) is 4.96% (inactive), the OD600 change was 16.6% and the RFP signal change was -0.455%.

`CCOC(=O)C1=C(c2ccccc2)NC(=S)NC1c1ccc(Cl)cc1` (stereo not drawn): the GFP signal change (wild-type ribosome) was -8.35% (inactive), the OD600 change was -7.99% and the RFP signal change was -0.819%.

Consider `O=C(NCc1ccc2c(c1)OCO2)c1c(O)nc2sccn2c1=O`, for which the GFP signal change (wild-type ribosome) is 9.79% (inactive), the OD600 change amounted to 1.77% and the RFP signal change was 0.304%.

Regarding `O=C(C[C@H]1C[C@H]2c3cc(NC(=O)NC4CCCC4)ccc3O[C@H]2[C@@H](CO)O1)NCc1ccc(-c2ccccc2)cc1`, the GFP signal change (wild-type ribosome) is -1.74% (inactive), the OD600 change was determined as -6.28% and the RFP signal change is 2.06%.

As to `CC(C)NC(=O)Nc1ccc2c(c1)CC(=O)N(C)C[C@@H](C)[C@@H](CN(C)C(=O)OC(C)(C)C)O2`, the GFP signal change (wild-type ribosome) is 2.38% (inactive), the OD600 change was 4.01% and the RFP signal change is 0.746%.

Turning to `COc1ccc(/C=N/NC(=O)C2CC2)c(OC)c1OC`, the GFP signal change (wild-type ribosome) is 20.9% (inactive), the OD600 change is 9.1% and the RFP signal change is -1.71%.

In the case of `CC(C)NC(=O)Nc1ccc2c(c1)C(=O)N([C@@H](C)CO)C[C@@H](C)[C@H](CN(C)C)OCCCC[C@H](C)O2`, the GFP signal change (wild-type ribosome) was 4.43% (inactive), the OD600 change is 12.9% and the RFP signal change was -2.38%.

Turning to `O=C1CN(Cc2ccccc2)C[C@H]2[C@H](c3ccc(-c4ccccc4)cc3)[C@@H](CO)N12`, the GFP signal change (wild-type ribosome) is 4.87% (inactive), the OD600 change was -18% and the RFP signal change is 11.1%.

These data come from PubChem BioAssay AID720706 (Broad Institute, 2013).
